This note sets out measurements from PubChem BioAssay (NCI).

Compounds without any hit were thinned out: in the full panel of roughly 83,000, 20% have a hit.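 Method: cells in 96-well plates; compound added at one concentration; 48 h incubation; percent growth measured; values under 10 scored active.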 A number with no mark means an inactive call. The source made the active and inactive calls.

What all share (test): NCI-60 one-dose screen, 48 h (100 = growth as untreated, 0 = no growth, -100 = all killed)
Common to all, as to details: 10 µM unless noted

Assay [1] relates to NCI-H23 lung.
In assay [2] the test system is NCI-H226 lung.
The subject of assay [3] is NCI-H322M lung.
For assay [4], the system named is HOP-62 NSCLC.
For assay [5], the system named is NCI-H460 lung.
Assay [6] concerns HOP-92 NSCLC.
Assay [7] concerns NCI-H522 lung.
Assay [8] has as its system A549/ATCC NSCLC.
The subject of assay [9] is 786-0 renal.
Assay [10] concerns COLO 205 colon.
Assay [11] concerns DU-145 prostate.
The subject of assay [12] is K-562 leukemia.
Assay [13] relates to MALME-3M melanoma.
The test system of assay [14] is MDA-MB-231 breast.
For assay [15], the system named is SF-268 CNS.
Assay [16] concerns SF-295 CNS.
Assay [17] deals with SF-539 CNS.
Assay [18] deals with M14 melanoma.
Assay [19] concerns RXF 393 renal.

`CCCCCCCC(=O)SCC/C=C/[C@@H]1CC(=O)NCc2cc(ccn2)C2=N[C@@](C)(CS2)C(=O)N[C@@H](C(C)C)C(=O)O1`: the growth in assay [1] was 2.97% (active); in assay [2], -8.32% (active); in [3] it was -16.8% (active); in [4], -19% (active); in assay [5] it was 5.33% (active); in [6] it was -6.63% (active). In addition, the growth in assay [7] was -13% (active); in [8], -6.82% (active); in assay [9], 12%; in assay [10], -56% (active); in assay [11], 11.8%; in assay [12], 10.3%. Moreover, the growth in assay [13] was 11.4%; in assay [14], 3.63% (active); in assay [15], 11.8%; in assay [16], -62.2% (active); in assay [17], 17%; in [18], 4.89% (active).

As for `CCNCCNc1cc(-c2ccc(Cl)c(Cl)c2)c(C#N)c2nc3ccccc3n12`, the growth in assay [1] was -72.8% (active); in assay [2], -74.2% (active); in [3], -83.5% (active); in [4], -75.6% (active); in assay [5], -71.2% (active); in [6], -85.8% (active). Further, the growth in [7] was -78.1% (active); in assay [8] it was -87.3% (active); in assay [9] it was -84.8% (active); in assay [10] it was -83.7% (active); in [11], -93.7% (active); in [12], -65.3% (active). For the same molecule, the growth was -77.5% (active) in [14]; -91% (active) in [19]; -79.6% (active) in assay [15]; -92.3% (active) in assay [16]; -87.5% (active) in assay [17]; -73.8% (active) in assay [18].

As to `ClCc1ccc(-c2ccc(Cn3cnc4c(Cl)nc(Cl)nc43)cc2)cc1`, the growth is 29.8% in assay [1]; 68.3% in [2]; 48.4% in [3]; -15.9% (active) in assay [4]; 7.18% (active) in assay [5]; -77.9% (active) in assay [6]. In addition, the growth is -20.6% (active) in assay [7]; -41.5% (active) in [8]; 13.2% in assay [9]; 35.3% in [10]; -93.4% (active) in [11]; 9.48% (active) in assay [12]. For the same molecule, the growth in assay [13] is -20% (active); in assay [14], -37.7% (active); in [15], -13.5% (active); in assay [16], -74.2% (active); in assay [17], -86.9% (active); in [18], 48.3%.

`O=C1CC(c2cccc(F)c2)c2c(n[nH]c2-c2ccc(Cl)cc2)N1` (stereo unspecified): the growth was 80.4% in assay [1]; 80.7% in [2]; 81.9% in [3]; 65.7% in assay [4]; 106% in [5]; 83.6% in assay [6]. Also, the growth was 61.5% in [7]; 61.4% in [8]; 89.7% in assay [9]; 104% in assay [10]; 102% in assay [11]; 96.4% in [12]. The growth is 99.4% in assay [13]; 80.4% in assay [14]; 94.1% in [15]; 91.8% in assay [16]; 91.3% in [17]; 100% in [18].

`O=C(Nc1ccc(N=Nc2ccccc2)cc1)c1cccc2ccccc12`: the growth is 81.2% in [1]; 78.2% in [2]; 77.9% in assay [3]; 60.5% in assay [4]; 61.1% in assay [5]; 82.5% in assay [6]. The growth is 34.9% in [7]; 46.1% in [8]; 79.4% in [9]; 77.1% in [10]; 85.3% in assay [11]; 21.3% in [12]. In addition, the growth in [13] is 71.6%; in assay [14] it was 65.9%; in [15], 77.5%; in assay [16], 57.1%; in assay [17] it was 69%; in assay [18], 37.6%.

Turning to `CC1(O)CCC(Nc2cc(-c3ccc(C(F)(F)F)cc3)c(C#N)c3nc4ccccc4n23)CC1` (stereo unspecified), the growth in assay [1] is 81.9%; in assay [2] it was 71%; in assay [3], 89.9%; in assay [4] it was 64.7%; in assay [5] it was 68.7%; in assay [6], 52.5%. Also, the growth in assay [7] was 63.2%; in assay [8], 56%; in assay [9], 70.7%; in assay [10], 61%; in [11], 67.8%; in assay [12], 73.1%. The growth in assay [14] was 50.4%; in [19], 53.2%; in [15], 64.5%; in [16] it was 51.9%; in assay [17], 63.4%; in assay [18], 91.2%.

`COc1cnc2c(c1)C(=O)c1c-2n(CCCN2CCC(O)CC2)c(=O)c2cc(Cl)ccc12`: the growth is 11.8% in [1]; 39.3% in [2]; 46.4% in [3]; 23.6% in assay [4]; -60.8% (active) in assay [5]; 77.3% in [6]. For the same molecule, the growth in assay [7] was 32.4%; in [8] it was -65.8% (active); in assay [9], 4.34% (active); in [10], 47.1%; in assay [11], 22.8%; in [12] it was -38.7% (active). Moreover, the growth in assay [14] was -28.4% (active); in [19], 28.2%; in [15] it was 34.7%; in assay [16], 17.8%; in [17], 14.7%; in assay [18], 30.9%.
